Measured values reported in PubChem BioAssay.

Biological target: Streptavidin (Streptomyces avidinii) (UniProt P22629)
Experiment: streptavidin binders on small-molecule microarray, primary screen, artefact control for SMM compound annotation, biophysical, 635/667 nm fluorescence (AID 1147);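 further: signal reflects streptavidin binding to arrayed compounds as a control protein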
Conditions: streptavidin binding, higher = more signal

Chain of Streptavidin (Streptomyces avidinii) (P22629 whole entry, looked up): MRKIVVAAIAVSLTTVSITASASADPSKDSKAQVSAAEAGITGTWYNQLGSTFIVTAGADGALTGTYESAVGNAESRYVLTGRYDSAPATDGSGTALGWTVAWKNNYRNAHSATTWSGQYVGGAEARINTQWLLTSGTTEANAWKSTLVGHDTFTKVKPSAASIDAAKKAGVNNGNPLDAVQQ

Q: How did the composite z-score turn out when CCOC(=O)C[C@H]1[C@H](OC(=O)c2ccccc2-c2ccccc2)[C@@H](NC(=O)c2ccc3ccccc3c2)c2cc(OCCCO)ccc2N1C(=O)c1ccccc1 was run?
A: Its composite z-score is 0.157.

Q: O=C1OCCC=C[C@H]2OC34C=CCN(Cn5nnc6ccccc65)C(=O)[C@H]3N(CCCO)C(=O)[C@@H]4C12 (stereo partly specified) was tested. Which composite z-score did it give?
A: The composite z-score was -1.01.

Q: Which composite z-score does the source give for O=C(C1N=C(c2ccc(OCCCO)cc2)N(c2ccccc2)O1)N1CCCCC1 (stereo unspecified) here?
A: The composite z-score was 1.56.

Q: For CCCCC[C@H]1OC[C@@]23C=C(Br)[C@@H](CC12)[C@@]1(CO1)C3=O (stereo partly specified), which composite z-score is on record?
A: The composite z-score was -0.619.

Q: With C=CC[C@]1(C(=O)N2CCCCC2)N=C(c2ccc(OCCCO)cc2)O[C@H]1c1ccccc1CN=[N+]=[N-] as the molecule, how does the composite z-score read?
A: The composite z-score was 0.997.

Q: For COCCCNC(=O)[C@@H]1c2ccccc2C(=O)N(C(C)C)[C@H]1c1ccc(CO)cc1, which composite z-score is on record?
A: The composite z-score was -0.337.

Q: With CCCCN1CC=CC23O[C@@H]4/C=C\CCC(C)OC(=O)C4[C@H]2C(=O)N(CCCO)[C@@H]3C1=O (stereo partly specified) as the molecule, how does the composite z-score read?
A: The composite z-score was -0.774.

Q: For CN(C)C(=O)[C@]1(CCC(=O)OC(C)(C)C)N=C(c2ccc(OCCCO)cc2)O[C@@H]1c1ccccc1CN=[N+]=[N-], which composite z-score is on record?
A: The composite z-score was 0.588.

Q: Which composite z-score does the source give for C=CCNC(=O)[C@@H]1[C@H]2C(=O)O[C@H](c3ccccc3)[C@H](c3ccccc3)N2[C@H](c2ccc(OCCO)cc2)[C@@]12C(=O)N(C(=O)OCCOC)c1ccc(C#Cc3ccc(OC)cc3)cc12 here?
A: The composite z-score was 0.613.

Q: For CCCN1C(=O)[C@@]2(Cc3ccccc31)N=C(c1ccc(OCCCO)cc1)O[C@H]2c1ccccc1, which composite z-score is on record?
A: Its composite z-score is 0.469.

Q: With CC1CC/C=C\[C@H]2OC34C=CCN(Cc5ccccc5)C(=O)[C@H]3N(C(CO)C(C)C)C(=O)[C@@H]4C2C(=O)O1 (stereo partly specified) as the molecule, how does the composite z-score read?
A: Its composite z-score is -0.854.
